Source: ChEMBL document CHEMBL3988442, “University of Dundee, Small-Polar-MMV Screening Library” (2021)

The compounds below were run against T1, Aspartate--tRNA(Asp/Asn) ligase (Mycobacterium tuberculosis (strain ATCC 25618 / H37Rv)) (UniProt P9WFW3) (assay: Assay for Asp RNA synthetase-1 from Mycobacterium tuberculosis). Conditions: 30 µM.
T1 sequence (whole entry): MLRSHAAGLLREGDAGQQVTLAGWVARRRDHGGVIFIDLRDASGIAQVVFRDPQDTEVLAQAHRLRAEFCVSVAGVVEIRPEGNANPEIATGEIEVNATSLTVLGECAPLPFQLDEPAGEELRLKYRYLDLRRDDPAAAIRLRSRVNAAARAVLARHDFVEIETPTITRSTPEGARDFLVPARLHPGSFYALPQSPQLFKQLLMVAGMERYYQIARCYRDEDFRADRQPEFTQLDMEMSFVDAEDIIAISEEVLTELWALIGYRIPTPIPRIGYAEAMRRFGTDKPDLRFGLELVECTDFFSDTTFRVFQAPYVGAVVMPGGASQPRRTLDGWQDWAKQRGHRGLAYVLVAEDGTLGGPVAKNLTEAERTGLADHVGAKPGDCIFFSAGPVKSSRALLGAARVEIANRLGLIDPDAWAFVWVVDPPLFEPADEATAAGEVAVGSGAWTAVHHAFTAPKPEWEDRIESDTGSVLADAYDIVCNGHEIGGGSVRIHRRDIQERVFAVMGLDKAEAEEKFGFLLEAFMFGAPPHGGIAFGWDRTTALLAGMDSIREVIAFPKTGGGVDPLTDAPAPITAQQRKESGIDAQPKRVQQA
Type: functional
Parameters: scale not given: in the data most compounds retested in dose-response had high values

Row | Compound | Percent Effect [%]
1 | CC(C)N1CCc2c(C#N)c(NCc3ccco3)n3cnnc3c2C1 | 3.86
2 | CS(=O)(=O)N1CCC(Oc2ccc(C(=O)N3CCSCC3)cc2Cl)CC1 | 1.75
3 | CCCn1[nH]cc/c1=N\C(=O)CN1CCc2cnc(CC)nc2C1 | 5.8
4 | COCC1CN(Cc2ccsc2)Cc2nn(C)cc21 (stereo not given) | 15.7
5 | Cc1cc(=O)n2ncnc2n1CC(O)c1cc(F)ccc1F (stereo not given) | 3.44
6 | NC(=O)C1CCN(c2nc3nccc(-c4ccccn4)c3c(=O)[nH]2)CC1 | 1.02
7 | Cc1ncsc1C(=O)NCCn1nc(C2CCNC2)c2cccnc21 (stereo not given) | -3.63
8 | O=C(c1nc(COc2ccc3c(c2)OCO3)no1)N1CCCC1 | 6.21
9 | COCc1ccccc1CNc1nnc(C)c(C)c1C#N | 7.84
10 | Cc1ccsc1CNC(=O)Cc1c(C)nc2c(c1C)c(=O)[nH]n2C | -4.18
11 | COc1ccc(CS(=O)(=O)CC(=O)NCC2CC2)cc1F | 3.98
12 | COc1cccc(N2CCN(Cc3ccc(NC(C)=O)cc3)CC2=O)c1 | -1.75
13 | CC(C)COC(C)C(=O)NCc1ccc(N(C)C)cc1 (stereo not given) | 5.65
14 | CCCNC(=O)CNC(=O)CCc1ccccc1Br | -2.76
15 | O=C1CC(c2cccc(O)c2)c2sc(C(=O)O)c(-c3ccccc3)c2N1 (stereo not given) | -3.78
16 | Cc1ccc(CC(=O)N2Cc3nccn3CC(CN(C)C)C2)cc1 (stereo not given) | 1.66
17 | CCCOc1ccc(CNC2CCCc3c2cnn3CC)cc1OC (stereo not given) | -1.51
18 | O=C(NCCN1CCCCCC1=O)c1n[nH]c(=O)c2ccccc12 | -3.85
19 | CCc1nc(C2CCCN(C(=O)c3ccc(OC(C)C)nc3)C2)no1 (stereo not given) | -1.24
20 | CCS(=O)(=O)N1CCc2c(CN(C)Cc3ccco3)cncc2C1 | -0.0582

Row | Compound | Percent Effect [%]
21 | O=C(O)CCc1cccc(C2CCCN2Cc2ccc(F)c(F)c2)n1 (stereo not given) | -0.372
22 | O=C(NCCc1coc(-c2ccc(F)cc2)n1)NC1CCC(O)CC1 (stereo not given) | -3.81
23 | CCc1n[nH]c(C2CN(Cc3nccn3CC)CCO2)n1 (stereo not given) | 1.7
24 | CCN(CC)C(=O)CCn1ncc2c(Cl)cccc21 | -1.07
25 | Cn1cc(CN2CCC3(CC(=O)N(c4ccc5c(c4)OCO5)C3)C2)cn1 (stereo not given) | 2.85
26 | O=C(NCCNc1ncccn1)c1ccc(-c2ccco2)[nH]c1=O | 6.93
27 | CC(NC(=O)NCCCn1ccnc1)c1ccc2c(c1)OCCCO2 (stereo not given) | 1.46
28 | Cc1ccc(CN2CC[C@H]3OCC[C@@H](c4nc(C)no4)[C@H]3C2)cc1 | -5.18
29 | Cc1nc(CNCC2CCCN2c2cccnn2)cs1 (stereo not given) | -0.7
30 | Cn1cnc(S(=O)(=O)N2CCN(Cc3ccco3)CC2)c1Cl | -2.54
31 | CC(NC1(CNC(=O)Cn2cccn2)CCOCC1)c1ccccc1 (stereo not given) | -0.24
32 | Cc1c(C2CCCN(C(=O)C3CC3)C2)n2c(nc1=O)CCC2 (stereo not given) | -0.253
33 | O=C(c1cccc(OC2CCCC2)c1)N1CCCC(n2cncn2)C1 (stereo not given) | -0.0372
34 | Cc1cc(-c2cnc(N3CCCC(C)C3)nc2-c2cccnc2C)on1 (stereo not given) | 7.13
35 | Cc1nc(COCc2cnc3n2CCN(C2CCC2)C3C)cs1 (stereo not given) | -4.78
36 | CCc1csc(C2CCCN(C(=O)c3cnn(CC)c3)C2)n1 (stereo not given) | 0.0599
37 | O=C(Cc1cccs1)NC1CCN(c2cccc(F)c2)CC1 | 2.33
38 | CC(NC(=O)NCCCc1n[nH]c(N)c1C#N)c1cccs1 (stereo not given) | -7.85
39 | O=C(CSc1ncccn1)N1C[C@H]2CC[C@@H]1CN(Cc1ccncc1)C2 | 3.45
40 | CNc1nc(CNC(=O)Nc2cccc(F)c2)cs1 | -1.08
